# Assay outcomes deposited in PubChem by National Center for Advancing Translational Sciences (NCATS).
# Compounds with a hit are over-represented: about 7.5% of the library has one in this group of screens.
# RORg inh: blocks mouse ROR gamma transcriptional activity. Drosophila S2 Gal4-RORgamma UAS-luciferase reporter, 20 h. Potency, µM (top dose mostly 53.6 µM), for the others: at the top dose activity change, negative = inhibition, most hits filed as inhibitors. hit rate 5.4% among 310,000; note: potency is the fitted concentration of half-maximal effect; nearly all actives have a fitted effect of over 60% in size
#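 Using a luciferase readout, inhibitors were identified by reduced reporter activity in Drosophila cells coexpressing a copper-inducible Gal4–ROR gamma fusion and UAS-driven Photinus luciferase, incubated 20 hr after 700 uM copper sulfate.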
# Gal4-VP16 FLuc: counter-screen for ROR gamma inhibitors: Gal4-VP16 reporter; Drosophila S2 Gal4-VP16 UAS-luciferase, luminescence, 20 h; AID 2546; hit rate 3.5% among 310,000; Potency, µM (top dose mostly 53.6 µM), for the others: top-dose activity, negative = inhibition, most hits filed as inhibitors;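 note: Gal4-VP16 expression switched on by copper sulfate through the metallothionein promoter; potency is the fitted concentration of half-maximal effect; nearly all actives have a fitted effect of over 50% in size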
# TSHR antagonist: blocks TSH signaling through the human TSH receptor. P16473. TSHR-expressing cells, TSH-stimulated cAMP HTRF, 2 h; hits give low values. activity change, negative = inhibition, % at 11.5 µM. hit rate 0.2% among 330,000. AID 504810;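 active = activity change below a set negative limit, meaning inhibition stronger than a set level, cut at about -70% in these data; inconclusive = activity change between two set negative limits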
# Target sequence (P16473 whole entry, looked up): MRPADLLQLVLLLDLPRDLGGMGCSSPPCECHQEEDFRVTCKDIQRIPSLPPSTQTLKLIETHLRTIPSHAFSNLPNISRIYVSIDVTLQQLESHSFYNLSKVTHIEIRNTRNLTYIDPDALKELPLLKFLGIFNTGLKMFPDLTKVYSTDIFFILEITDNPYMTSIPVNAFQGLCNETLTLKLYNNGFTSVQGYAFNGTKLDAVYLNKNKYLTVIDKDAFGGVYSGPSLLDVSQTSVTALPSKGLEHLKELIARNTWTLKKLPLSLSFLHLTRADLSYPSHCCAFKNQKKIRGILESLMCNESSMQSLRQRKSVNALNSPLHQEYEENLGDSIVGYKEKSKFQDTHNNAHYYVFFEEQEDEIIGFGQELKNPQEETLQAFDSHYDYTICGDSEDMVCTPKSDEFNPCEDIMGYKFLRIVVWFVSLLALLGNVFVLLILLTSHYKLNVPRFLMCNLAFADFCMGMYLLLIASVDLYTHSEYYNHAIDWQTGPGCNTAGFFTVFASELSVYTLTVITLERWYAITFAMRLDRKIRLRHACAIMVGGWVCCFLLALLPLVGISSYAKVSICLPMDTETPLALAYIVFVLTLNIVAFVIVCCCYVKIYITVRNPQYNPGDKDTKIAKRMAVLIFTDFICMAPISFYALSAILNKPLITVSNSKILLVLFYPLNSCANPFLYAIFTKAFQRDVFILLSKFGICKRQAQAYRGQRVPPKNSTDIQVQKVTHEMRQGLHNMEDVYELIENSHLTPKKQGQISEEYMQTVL
#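 Freshly harvested TSHR cells receive pin-tooled compound, then EC80 TSH at 4nM final. After 2 hours at 37 deg C, antibody in lysis buffer and cAMP-d2 are added; 30 minutes at ambient temperature precede the HTRF read.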
# ELG1 DNA repair: inhibitors of ELG1-dependent DNA repair in HEK293T cells. HEK293T ELG1-luciferase reporter, luminescence, 16 h; DNA damage induced by 5-fluorouridine. Potency, µM (doses to about 46.1 µM), for the others: at the highest dose activity change, negative = inhibition, hits mostly inhibitors. hit rate 2.3% among 330,000. AID 504467; note: potency is the fitted concentration of half-maximal effect; nearly all actives have a fitted effect of over 55% in size
#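 In this reporter screen, reduction of luminescence relative to DMSO vehicle indicated activity. Compounds and 5-fluorouridine were added together to 2,000 cells per well, incubated for 16 hr at 37 °C, then developed with ONE-Glo.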
# B2AR arrestin: recruits beta-arrestin to the human beta2-adrenergic receptor | P07550 | beta-arrestin recruitment to beta2AR, cell-based reporter | Potency, µM (series often up to 46.1 µM), for the others: at the top dose activation, most hits filed as activators | hit rate 0.02% among 330,000;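 note: potency is the fitted concentration of half-maximal effect; 0% = DMSO controls and full agonism = EC100 isoproterenol or metaproterenol; nearly all actives have a fitted effect of over 65% in size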
# Starred values were filed as active, the others as inactive; ? = inconclusive; · = not tested or not shown; ! = not confirmed by another sample; [ ] = another dose, or the depositor's remark. Unless noted, calls come from the whole dose curve; as a rule, active = well fitted curve in the direction sought with a large enough effect; inconclusive = small, poorly fitted or top-dose-only effect, or another doubt; inactive = no such curve, though single readings can be large; an effect the other way counts as inactive or inconclusive. Unless noted, % is set by controls: 0 for no effect and ±100 for the full control effect.
SMILES,RORg inh,Gal4-VP16 FLuc,TSHR antagonist,ELG1 DNA repair,B2AR arrestin
O=C(N/N=C/C(Br)=C/c1ccccc1)c1ccc([N+](=O)[O-])cc1,13µM*,-19%,0,0%,3%
COc1cc(NC(=O)Nc2cccc(Cl)c2)c(C(=O)O)cc1OC,?,1%,-6,?,-1%
CC(C)(C)c1cc(Br)ccc1OCC(=O)Nc1ncn[nH]1,3.5µM*,18µM*,-18,12%,0%
C/C(=N\NC(=O)CCc1ccccc1)C1C(=O)c2ccccc2C1=O,0.56µM*,2µM*,-11,?,0%
COc1ccc(OC)c(NC(=O)C(=S)NC2CCCCC2)c1,-40%,10%[10 µM],-32,20%,-1%
CCCCCCC(C)n1[nH]c(=O)c2c(C)cc(=O)[nH]c21 (centres undefined),7.1µM*,4µM*,4,?,0%
CCOc1ccc(-c2nc(CSCC(=O)NC3CCCc4ccccc43)c(C)o2)cc1 (centres undefined),-16%,5%,-10,?,0%
CCCc1[nH][nH]c(=O)c1C(c1ccc(Br)cc1)C(C#N)C#N (centres undefined),-72%,?,25,19%,0%
COCCNC(=O)CN1CCC(NC(=O)c2ccco2)CC1,13µM*,?,0,3%,-1%
COc1ccccc1OCCn1cc(/C=N/NC(=O)c2ccncc2)c2ccccc21,6.3µM*,?,10,-27%,0%
CCOc1ccc(NC(=O)CN(C)C(=O)c2ccccc2OCc2cccc(C)c2)cc1OCC,·,·,-17,10µM*,11%
CC(=O)c1ccc(-c2cccc(C3C4C=CCCC4(C)C(=O)N3Cc3ccccc3)c2)cc1 (centres undefined),-38%,-4%,·,·,·
CCOC(=O)N1CCN(S(=O)(=O)c2ccc(C(=O)Nc3nc4ccccc4s3)cc2)CC1,15%,2%,10,-15%,1%
O=C1C2C=CC=CC2=NC(=S)N1CCN1CCC(=C(c2ccc(F)cc2)c2ccc(F)cc2)CC1 (centres undefined),·,·,-22,·,·
CCCCCCCCNC(C)C(O)c1ccc(SC(C)C)cc1 (centres undefined),11µM*!,?,-3,?,-1%
COc1ccc(C(=O)Nc2nc3cc4c(cc3s2)OCCO4)c(OC)c1,0.028µM*,0.4µM*,-18,?,0%
CCOc1ccccc1NC(=O)C(=O)/C=C(\O)c1cc(OC)ccc1OC,?,?,-2,-26%,0%
COc1cc(C(=O)O/N=C2\C=CC(=O)C(C)=C2)cc(OC)c1OC,5µM*,5.6µM*,7,-14%,6%
Cc1ccc(CCC(=O)Nc2ccc(N(C)C)cc2)o1,0.56µM*,?,18,6%,4%
COC(=O)C(C(C)=O)C(NC(=O)OC(C)(C)C)c1ccccc1 (centres undefined),17%,1%,·,·,·
O=C(CN1C(=O)NC2(CCCCC2)C1=O)NCCCSc1ccccc1,·,·,0,2%,-1%
CCC(CO)n1c(=S)[nH]c2cc(OC)c(OC)cc2c1=O (centres undefined),11µM*,?,5,2%,0%
N#C/C(=N/Nc1ccc(OC(F)(F)F)cc1)C(N)=S,4.5µM*,4.5µM*,?,?,0%
CCN1/C(=C/c2ccc3ccccc3[n+]2CCCS(=O)(=O)[O-])C=Cc2cc(C)ccc21,-17%,-13%,10,-9%,0%
CCNC(=O)c1c(NC(=O)C2COc3ccccc3O2)sc2c1CCCC2 (centres undefined),?,11µM*,-12,-4%,0%
N#Cc1ccccc1Cn1cc(/C=C/[N+](=O)[O-])c2ccccc21,?,20µM*,-24,21µM*,-1%
CC(C)=CCn1cnc2c1c(=O)n(C)c(=O)n2C,-6%,3%,·,·,·
O=C(N/N=C/C=C/c1ccccc1[N+](=O)[O-])c1cccnc1,0%,0%,11,13%,0%
O=C(Nc1nnc2n1CCS2)c1ccc(Br)o1,3.5µM*,7.1µM*,-8,?,-1%
CC(C)(C)c1ccccc1NC(=O)c1ccc2c(c1)SC1=NS(=O)(=O)CCN12,17%,-7%,8,21µM*,0%
